Laboratory results reported in PubChem BioAssay AID588342 (National Center for Advancing Translational Sciences (NCATS), 2011).
Screen size: about 360,000 compounds; about 25,000 (6.9%) were called active. Inconclusive results (about 9%) are left out. The call rests on the fitted dose curve; in most records, active means well fitted inhibition curve with a large enough effect; inconclusive means small, poorly fitted or top-dose-only effect; inactive means flat fitted curve, though single readings scatter. Only a selection was taken, and actives are over-represented in it overall.

target: Luciferin 4-monooxygenase (Photinus pyralis) (UniProt P08659); assay: qHTS profiling assay for firefly luciferase inhibitor/activator using purifed enzyme and Km concentrations of substrates (counterscreen for miR-21 project); settings: purified FLuc, luminescence inhibition; series mostly up to 57.5 µM; activity change, negative = inhibition: at the top concentration; further: nearly all actives have a fitted effect of over 55% in size;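 on activity change, negative = inhibition: plate controls were vehicle for no effect and reference inhibitor for full effect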
Outline: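 Purified P. pyralis luciferase, 10 nM final, with Km-level 10 uM D-luciferin and 10 uM ATP in 50 mM Tris acetate pH 7.5, 10 mM Mg acetate, 0.01% Tween-20, 0.05% BSA; 6-point qHTS titration about 60 µM downward; luminescence read.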
Potency means the concentration at half of the fitted maximal effect.

Chain of Luciferin 4-monooxygenase (Photinus pyralis) (P08659 whole entry, looked up): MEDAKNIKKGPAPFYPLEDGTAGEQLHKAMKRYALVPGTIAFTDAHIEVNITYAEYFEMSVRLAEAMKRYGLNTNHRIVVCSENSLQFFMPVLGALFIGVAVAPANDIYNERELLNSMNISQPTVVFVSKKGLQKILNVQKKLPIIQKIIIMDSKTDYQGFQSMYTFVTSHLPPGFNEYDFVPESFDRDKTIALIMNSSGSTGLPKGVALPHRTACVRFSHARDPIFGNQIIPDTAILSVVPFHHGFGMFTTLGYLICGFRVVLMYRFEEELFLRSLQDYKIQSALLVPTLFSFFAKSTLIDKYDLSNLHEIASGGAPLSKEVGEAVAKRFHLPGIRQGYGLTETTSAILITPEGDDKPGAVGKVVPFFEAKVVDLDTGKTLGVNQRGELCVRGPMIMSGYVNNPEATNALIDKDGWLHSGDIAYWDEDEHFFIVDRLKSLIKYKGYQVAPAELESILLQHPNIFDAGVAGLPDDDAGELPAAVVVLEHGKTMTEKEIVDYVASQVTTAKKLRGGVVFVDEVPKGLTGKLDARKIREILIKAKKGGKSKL

Row | Compound | Potency | activity change, negative = inhibition
1 | CCOC(=O)c1c(C)[nH]c(C(=O)OCC(=O)c2ccc(OC)cc2OC)c1C | – | -8.12% (inactive)
2 | CCOC(=O)c1c(C)oc2nc(C)nc(N3CCN(c4ccc(OC)cc4)CC3)c12 | – | 5.68% (inactive)
3 | CN(CCO)c1ccc(/C=N/Nc2nncc3ccccc23)cc1 | 0.0757 µM (active) | –
4 | CCOC(=O)C1=C(c2ccccc2)Nc2ncnn2C1c1ccc(Cl)cc1 (configuration not stated) | – | -10% (inactive)
5 | CCn1cc(C(=O)N2CCN(c3cc(Cl)ccc3C)CC2)c(=O)c2cc(S(=O)(=O)N3CCCC3)ccc21 | – | -11.8% (inactive)
6 | CCOC(=O)c1c(-c2ccc(-c3ccccc3)cc2)csc1NC(=O)CCC(=O)O | – | 0.422% (inactive)
7 | COc1ccc2nc(SCC(=O)Nc3c(C)cc(C)cc3C)[nH]c2c1 | – | 6.49% (inactive)
8 | COc1cc(CNCCSc2nnnn2C)ccc1OCc1c(F)cccc1Cl | – | 3.54% (inactive)
9 | O=C(Cn1c(=O)nc(-c2ccccc2)c2cc(Cl)ccc21)NCc1ccc(Cl)cc1 | – | 3.37% (inactive)
10 | Cc1ccccc1CSc1nc2c([nH]c3ccccc32)c(=O)n1C | – | -1.85% (inactive)
11 | O=C1Cc2cc(S(=O)(=O)Nc3ccc(OC(F)(F)F)cc3)cc3c2N1CCC3 | – | 3.14% (inactive)
12 | NC(=O)CSc1nnc(NC(=O)c2ccc3ccccc3c2)s1 | 2.39 µM (active) | –
13 | CCCSc1ncc(Cl)c(C(=O)Nc2c(C(=O)Nc3ccccc3)oc3ccccc23)n1 | – | -1.02% (inactive)
14 | Cc1ccc2c(c1)N(C(=O)CCC(=O)NCc1ccccc1F)CC(C)O2 (configuration not stated) | – | 2.57% (inactive)
15 | O=C(N/N=C/c1ccsc1)c1cc(O)cc(O)c1 | 21.3 µM (active) | –
16 | O=C(NCCN1CCOCC1)c1cccc(S(=O)(=O)Nc2ccc(F)cc2)c1 | – | 3.82% (inactive)
17 | CCC(Sc1nncn1C)C(=O)Nc1nnc(-c2ccc(Cl)cc2)s1 (configuration not stated) | 15.1 µM (active) | –
18 | COc1ccccc1NC(=O)C(C)OC(=O)CC1CCCC1 (configuration not stated) | – | 4.56% (inactive)
19 | CCCC(=O)Nc1cccc(-c2cn3ccsc3n2)c1 | 21.3 µM (active) | –

Row | Compound | Potency | activity change, negative = inhibition
20 | CC(NC(=O)COC(=O)c1ccc2c(c1)OCO2)c1ccccc1 (configuration not stated) | – | -5.33% (inactive)
21 | Cc1ccc(C)c(NC(=O)C(c2ccccc2)N2CCN(CC(=O)NC3CC3)CC2)c1 (configuration not stated) | – | 5.73% (inactive)
22 | Cc1ccc(S(=O)(=O)c2nnn3c2nc(N2CCN(c4ccccc4F)CC2)c2cc(Cl)ccc23)cc1C | – | 3.15% (inactive)
23 | COc1ccc(NC(=O)C(c2ccccc2)N2Cc3ccccc3C2=O)cc1 (configuration not stated) | – | -16.3% (inactive)
24 | O=c1c(Cl)c(NC2CC2)cnn1-c1ccccc1 | – | 3.08% (inactive)
25 | COc1ccc(C(=O)/C=C/c2ccc(OC3CSC3)cc2)cc1 | 12 µM (active) | –
26 | Cc1cc(/C=C2/NC(=O)NC2=O)c(C)n1-c1cccnc1 | 15.1 µM (active) | –
27 | Cc1ccc2nc(-c3ccncc3)cc(C(=O)Nc3ccc4c(c3)OCCO4)c2c1 | – | -14.4% (inactive)
28 | COC(=O)C(NS(=O)(=O)c1ccc(F)cc1)c1ccccc1 (configuration not stated) | – | -0.463% (inactive)
29 | O=C(c1cc2c(s1)CCC2)N1CCN(c2ccccc2)CC1 | – | -9.22% (inactive)
30 | Cc1ccc(S(=O)(=O)NCCNC(C)c2ccc(Br)cc2)cc1 (configuration not stated) | – | 0.553% (inactive)
31 | O=C1C=C(c2cccc(Cl)c2O)C[C@@H](c2ccc(F)cc2)C1 | – | 2.51% (inactive)
32 | CC1CC(C)CN(C/C=C/c2ccccc2[N+](=O)[O-])C1 (configuration not stated) | – | 5.73% (inactive)
33 | O=C(NCCc1ccc(C(F)(F)F)cc1)c1ccc2c(c1)OCO2 | – | 3.23% (inactive)
34 | CC(=O)c1ccc(N2CCN(CC(=O)Nc3ccccc3N3CCOCC3)CC2)cc1 | – | -9.52% (inactive)
35 | COC(=O)c1cc2occc2n1Cc1nc(-c2ccc(C)cc2)oc1C | – | 4.5% (inactive)
36 | CCOC(=O)C1=C(c2ccccc2)N=C2SCC(=O)N2C1c1ccc(O)c(OC)c1 (configuration not stated) | – | -1.7% (inactive)
37 | COCCCNC(=O)c1ccc(CNS(=O)(=O)c2ccc(NC(C)=O)cc2)cc1 | 16.9 µM (active) | –
38 | Cc1ccnc(NS(=O)(=O)c2ccc(NC(=O)c3oc4ccc(F)cc4c3C)cc2)n1 | 26.9 µM (active) | –

Row | Compound | Potency | activity change, negative = inhibition
39 | O=C(N/N=C/c1ccc([N+](=O)[O-])cc1)C(=O)N1CCCC1 | – | 1.64% (inactive)
40 | Cc1cccc(NC(=O)c2cccc(S(=O)(=O)N3CCCC3)c2)n1 | – | -5.53% (inactive)
41 | Cc1ccc(-n2ncc3c(N4CCC(C(N)=O)CC4)ncnc32)cc1 | 12 µM (active) | –
42 | CC(C)(C)c1cc2cccnc2n1Cc1ccccc1 | – | -1.13% (inactive)
43 | COc1ccc(CNC(=O)c2ccc(Br)s2)cc1OC | – | -0.0596% (inactive)
44 | Cc1c(C)c2ccc(OCC(=O)N3CCC(C(=O)O)CC3)c(C)c2oc1=O | 23.9 µM (active) | –
45 | COc1ccccc1NC(=O)CSC1=Nc2ccccc2C2=NC(CC(=O)NCc3cccs3)C(=O)N12 (configuration not stated) | – | 4.48% (inactive)
46 | COc1ccc(C(=O)Nc2ccc(-n3nncc3C(C)(C)C)cc2)cc1 | – | -11.1% (inactive)
47 | COC(=O)c1c(-c2ccc(C)cc2)csc1N | – | 0.678% (inactive)
48 | Cc1nnc(N2CCC(C(=O)Nc3ccc(F)cc3)CC2)c2nn(-c3ccc(Cl)cc3)c(C)c12 | – | 0.139% (inactive)
49 | Cc1cc(NC(=O)CSCc2ccccc2C)no1 | – | -1.06% (inactive)
50 | Cc1nn(-c2ccccc2)c(C)c1NC(=O)CCl | – | -1.67% (inactive)
51 | COc1ccc(-c2cc(-c3nc(-c4cc(OC)c(OC)c(OC)c4)no3)[nH]n2)c(OC)c1 | – | 4.6% (inactive)
52 | COc1cc(NC(=O)CSc2nc3nc(C)c(Cc4ccc(C)cc4)c(C)n3n2)cc(OC)c1OC | – | -10.1% (inactive)
53 | COc1ccc(OC)c(NC(=O)Cc2cccs2)c1 | – | -4.29% (inactive)
54 | CC(C)c1ccc(S(=O)(=O)N2CCC3(CC2)OCCO3)cc1 | – | 0.935% (inactive)
55 | O=c1c(-c2cccc(Cl)c2)c[nH]n1-c1ccccc1 | 26.9 µM (active) | –
56 | CCN1C(=S)N[C@@H](c2cccc(C(F)(F)F)c2)C(C(=O)OC)=C1C | – | 0.99% (inactive)
57 | CC(=O)c1ccc(NC(=O)c2cc(-c3cccs3)on2)cc1 | – | 0.0726% (inactive)
